# Measurements taken from PMC5540273 (PLoS ONE, 2017).
# Legend:
# Details in all cases: concentration: 1 μM, replicates: in singlicate; n = 1
# [1] = system: T1, MLK1
# T1 construct: gene MAP3K9
# [2] = system: MLK2
# [3] = system: MLK3
# [4] = system: MRCKA
# [5] = system: T2, MRCKB
# T2 construct: gene CDC42BPB
# [6] = system: MST1R
# [7] = system: T3, MST1
# T3 construct: gene STK4
# [8] = system: T4, MST2
# T4 construct: gene STK3
# [9] = system: T5, MST3
# T5 construct: gene STK24
# [10] = system: MST4
# 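Also: KINOMEscan kinase panel screen.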
Structure (SMILES),%Inh [1],%Inh [2],%Inh [3],%Inh [4],%Inh [5],%Inh [6],%Inh [7],%Inh [8],%Inh [9],%Inh [10]
C[C@@H]1CC[C@@H](C(=O)Nc2ccccc2)CN1c1cc(-c2ccc3c(N)n[nH]c3c2)nc(N)n1 [GSK2286062],7%,0%,13%,0%,0%,26%,0%,0%,11%,0%
Cc1cccc(Nc2nc(N[C@H]3CCNC3)ncc2C(N)=O)c1.Cl [GSK2197149],92.9%,4%,86%,0%,0%,0%,43%,0%,31%,36%
Cc1ccc(C(=O)Nc2ccc(Nc3ccnc4cc(-c5nccs5)ccc34)cc2O)cc1.Cl [GW494702],0%,0%,0%,1%,0%,34%,0%,5%,3%,0%
NCCCC(NC(=O)c1cc(Br)c(-c2ccnc3[nH]ccc23)s1)c1ccccc1.O=C(O)C(F)(F)F.O=C(O)C(F)(F)F (stereo not drawn) [GSK1287544],0%,15%,0%,63%,98.8%,17%,0%,0%,0%,11%
Cl.Cl.NCC(NCc1ccc(-c2ccnc3[nH]ccc23)s1)c1ccccc1 (stereo not drawn) [GSK1321565],0%,0%,7%,23%,64%,12%,0%,48%,0%,0%
Cc1ccc(C)c(NC(=O)NC2CCN(c3ccnc(Nc4ccc(F)cc4)n3)C2)c1 (stereo not drawn) [GSK1379720],0%,0%,0%,11%,6%,38%,0%,0%,0%,0%
Cn1cc(-c2[nH]c3cc(NC(=O)[C@H](N)C4CCCCC4)cc4c3c2C=NNC4=O)cn1,88%,69%,83%,0%,0%,15%,27%,99.1%,55%,97.5%
COc1ccc(Nc2nccc(NCCNC(=O)c3cc4ccccc4s3)n2)cc1 [GSK1379896],0%,0%,14%,21%,6%,40%,0%,24%,0%,0%
Oc1cc(Nc2ccnc3cc(I)ccc23)ccc1F [GW552771],0%,13%,0%,0%,0%,28%,9%,0%,2%,0%
COc1cccc(C2=C(Nc3ccc(Cl)c(C(=O)O)c3)C(=O)NC2=O)c1 [SB-390769],4%,0%,0%,12%,0%,100%,25%,51%,0%,96.3%
CCn1c(-c2nonc2N)nc2c(C#CC(C)(C)O)nc(OC[C@H](N)c3ccccc3)cc21 [GSK943949],0%,23%,5%,0%,5%,1%,0%,58%,9%,7%
CN(C)Cc1ccc(-c2ccc3c(Nc4ccc(Oc5ccccn5)cc4)ccnc3c2)o1 [GW567148],0%,0%,1%,0%,0%,41%,14%,0%,0%,0%
Nc1ncc(-c2ccc3nccc(-c4ccncc4)c3c2)cc1S(=O)(=O)N1CCOCC1 [GSK1627798],6%,0%,0%,0%,0%,11%,7%,0%,4%,0%
COc1ccc(-c2coc3ccc(-c4nnc(SCc5ccc(OC)c(C(F)(F)F)c5)o4)cc23)cc1,14%,0%,0%,0%,0%,0%,32%,11%,17%,0%
Cc1ccc(F)c(C(=O)Nc2cccc(-c3nn4ccccc4c3-c3ccnc(Nc4cccc(F)c4)n3)c2)c1F [GSK361061],14%,42%,31%,22%,24%,34%,34%,0%,2%,15%
CN(C)S(=O)(=O)c1cc(-c2ccc3nccc(-c4cccc(S(N)(=O)=O)c4)c3c2)cnc1N [GSK1669921],0%,22%,0%,0%,0%,32%,20%,2%,5%,6%
Cl.c1ccc(-c2ccc3c(Nc4ccc5[nH]ncc5c4)ccnc3c2)nc1 [GW440137],0%,27%,11%,9%,0%,43%,0%,28%,0%,3%
O=C(Nc1ccccc1F)NC1CCN(c2ccnc(Nc3ccc(F)cc3)n2)CC1 [GSK1379800],0%,0%,0%,35%,0%,33%,1%,2%,0%,5%
CN1CCN(CCCNc2nccc(-c3c(-c4ccc(F)cc4)nn4cc(C(F)(F)F)ccc34)n2)CC1 [GW621581],0%,22%,0%,0%,0%,8%,11%,0%,19%,0%
COc1cccc(-c2ccc3c(NC(=O)C4CC4)n[nH]c3n2)c1 [SB-710903],19%,0%,0%,21%,0%,29%,3%,0%,0%,0%
Nc1n[nH]c2cnc(-c3ccccc3)cc12 [SB-642124],0%,0%,0%,16%,3%,37%,4%,8%,0%,5%
O=C(Nc1cccc(-c2nn3ccccc3c2-c2ccnc(Nc3cccc(C(F)(F)F)c3)n2)c1)c1c(F)cccc1F [GSK292658],0%,0%,0%,4%,4%,0%,11%,0%,0%,3%
Nc1ncnc2c1nc(-c1ccccc1)n2-c1ccccc1 [SKF-97293],16%,2%,0%,0%,0%,18%,21%,20%,0%,24%
O=C(Nc1n[nH]c2cc(-c3ccoc3)ccc12)C1CC1 [SB-738481],0%,0%,6%,1%,0%,0%,0%,25%,0%,0%
CC(C)(C)c1ccc2nccc(Nc3cccc(O)c3)c2c1 [GW856795],0%,3%,0%,0%,0%,32%,0%,18%,0%,0%
O=C(Nc1cccc(-c2nn3ccccc3c2-c2ccnc(Nc3cccc(F)c3)n2)c1)c1c(F)ccc(F)c1Cl [GSK357952],0%,31%,39%,9%,1%,50%,25%,0%,4%,0%
COc1ccc(Nc2nccc(N3CCC(NC(=O)Nc4cccc(OC)c4)C3)n2)cc1 (stereo not drawn) [GSK1379742],0%,0%,25%,11%,0%,9%,0%,31%,0%,0%
COc1cc(Nc2nccc(-c3c(-c4cccc(NC(=O)c5c(F)cccc5F)c4)nn4ccccc34)n2)cc(OC)c1OC [GSK323521],28%,56%,17%,0%,0%,6%,92.1%,39%,33%,33%
Cl.c1ccc(-c2ccc3c(Nc4ccc5[nH]ccc5c4)ccnc3c2)nc1 [GW440138],0%,0%,0%,6%,0%,35%,0%,0%,9%,0%
Clc1ccc(-c2nn3ncccc3c2-c2ccnc(Nc3ccc4c(c3)OCCO4)n2)cc1 [GW829116],0%,16%,0%,34%,0%,0%,0%,9%,0%,0%
